Results on 15 compounds are retold here after PubChem BioAssay.

In assay [1] the target is Albumin (Bos taurus) (UniProt P02769). Put plainly: compounds binding labelled BSA control protein – biochemical, small-molecule microarray, Alexa647 label, 635/667 nm fluorescence, artefact control for SMM control protein annotation, profiling panel (AID 1118).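 Note: score merges 667 nm emission intensity and signal-to-noise per printed compound spot.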 As to conditions: BSA-A647 binding, fluorescence 635 nm, higher = more signal.
Assay [2] is described as follows: probe aXIP binding to arrayed compounds – biochemical, NeuroSMM set, 635/667 nm fluorescence, primary screen (AID 1119).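 Note: probe is the protein aXip251-270 applied at 1 µg/mL to compound-printed slides; binding of probe to printed compounds measured as 667 nm fluorescence plus signal to noise.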 As to conditions: small-molecule microarray, higher = more signal, called active from +8 up or from −8 down.
The nature of assay [3]: probe aNOTCH3 binding on compound microarray – biochemical, small-molecule microarray, 635/667 nm fluorescence, primary screen (AID 1120).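 Note: probe is a biotin-tagged antibody raised against NOTCH3 rather than NOTCH3 protein; score merges spot fluorescence near 667 nm with spot signal to noise.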 The settings on record: higher = more signal.
The nature of assay [4]: probe aNOTCH2 binding on compound microarray – biochemical, small-molecule microarray, 635/667 nm fluorescence, primary screen (AID 1121).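 Note: score merges feature fluorescence read at 667 nm with its signal to noise.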 As to conditions: higher = more signal.
The target in assay [5] is Carbonic anhydrase 2 (Homo sapiens) (UniProt P00918). In words: compounds binding carbonic anhydrase 2 – biochemical, small-molecule microarray, Alexa647-labelled CAII, profiling panel (AID 1122). The settings on record: CAII-A647 binding fluorescence, higher = more signal.
A short description of assay [6]: COS7 lysate on small-molecule microarray, probe aHis, 635 nm (AID 1123).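 Note: z-score combines 667nm fluorescence intensity with signal-to-noise per printed compound spot.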 The settings on record: COS7 cell lysate, fluorescence, higher = more signal.
Assay [7] in a line: probe aLAP1 signal on lysate-treated microarray – cell lysate, small-molecule microarray, COS7 lysate, primary screen (AID 1124).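 Note: lysate comes from COS7 cells expressing LAP1 and is applied at 0.3 µg/mL; score merges spot fluorescence near 667 nm with signal-to-noise over triplicate slides.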 The settings on record: probe aLAP1, fluorescence, higher = more signal.
Assay [8] concerns Sam68 (KHDRBS1). Put plainly: compounds binding KHDRBS1 protein – biochemical, small-molecule microarray, 635 nm fluorescence, primary screen (AID 1125).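 Note: score merges 667 nm channel intensity with signal to noise over triplicate slides.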 As to conditions: higher = more signal.
For assay [9], the system named is Chordin-like protein 2 (CHRDL2). In words: compounds binding chordin-like 2 – biochemical, small-molecule microarray, 635 nm fluorescence, primary screen (AID 1126).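 Note: printed compound slides probed with Chrdl2 protein at 4 µg/mL for 1 h at 4 C; score merges 667 nm emission intensity with signal to noise over three replicate slides.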 As to conditions: fluorescence 635 nm, higher = more signal.
Assay [10] has as its target Concanavalin-A (Canavalia ensiformis) (UniProt P02866). Put plainly: compounds binding concanavalin A lectin – biochemical, small-molecule microarray, Alexa647 label, 635 nm, artefact control for SMM control protein annotation, primary screen (AID 1127).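 Note: z combines 667 nm emission intensity with signal-to-noise across three replicate slides.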 As to conditions: ConA-A647 binding fluorescence, higher = more signal.

Each structure is given as a SMILES string. The source made the active and inactive calls.

Sequence of Concanavalin-A (Canavalia ensiformis) (P02866 whole entry, looked up): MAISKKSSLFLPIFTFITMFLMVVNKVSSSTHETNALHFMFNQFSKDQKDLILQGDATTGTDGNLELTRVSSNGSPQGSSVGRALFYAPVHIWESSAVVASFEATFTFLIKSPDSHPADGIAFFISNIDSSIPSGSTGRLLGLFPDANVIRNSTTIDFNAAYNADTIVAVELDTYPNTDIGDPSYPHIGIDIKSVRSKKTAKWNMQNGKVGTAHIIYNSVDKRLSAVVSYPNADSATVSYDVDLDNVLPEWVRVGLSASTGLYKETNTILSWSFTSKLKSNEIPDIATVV
Sequence of Albumin (Bos taurus) (P02769 whole entry, looked up): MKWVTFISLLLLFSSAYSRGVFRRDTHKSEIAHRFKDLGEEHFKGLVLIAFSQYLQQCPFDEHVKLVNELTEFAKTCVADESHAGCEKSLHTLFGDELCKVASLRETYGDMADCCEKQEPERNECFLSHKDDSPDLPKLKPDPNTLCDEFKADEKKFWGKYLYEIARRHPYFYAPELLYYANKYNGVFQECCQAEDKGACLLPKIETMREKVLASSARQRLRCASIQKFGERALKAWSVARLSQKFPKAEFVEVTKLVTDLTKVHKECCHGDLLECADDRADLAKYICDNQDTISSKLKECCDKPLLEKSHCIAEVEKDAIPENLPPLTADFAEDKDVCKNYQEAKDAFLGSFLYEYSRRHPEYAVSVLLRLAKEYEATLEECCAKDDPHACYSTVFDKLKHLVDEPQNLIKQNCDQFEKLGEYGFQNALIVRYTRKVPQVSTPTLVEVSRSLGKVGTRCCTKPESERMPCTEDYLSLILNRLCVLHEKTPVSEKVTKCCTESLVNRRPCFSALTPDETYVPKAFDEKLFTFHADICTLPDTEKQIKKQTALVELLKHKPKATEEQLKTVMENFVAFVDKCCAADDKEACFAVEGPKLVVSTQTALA

As to `CCCCc1nc2c(c3c1C[C@H](C)OC3)CN(CCOc1ccccc1)CC2`, the composite z-score was 0.674 in [1]; 0.058 in [3]; -0.11 in assay [4]; 0.221 in assay [5]; 0.686 in [6]; 0.135 in assay [7]. For the same compound, the composite z-score in assay [8] is 1.06; in assay [9], 0.726; in [10], 0.975. In addition, in assay [2], the composite Z-score was 0.202 (inactive).

Regarding `CCOC(=O)[C@H](CC(C)C)NC(=O)CCC1CC(OC(=O)NCc2cccc3ccccc23)CC2(CCCC(COC(=O)NCCCN3CCCC3=O)O2)O1` (stereo not given in full), the composite z-score is 0.247 in assay [1]; -0.0328 in [3]; -0.108 in [4]; 0.581 in assay [5]; 0.444 in assay [6]; -0.0183 in assay [7]. Besides, the composite z-score in assay [8] came out at 1.29; in assay [9] it was 0.256; in [10], 0.832. Further, the composite Z-score in assay [2] was -0.122 (inactive).

Regarding `CC(=O)OC[C@H]1O[C@@H](ON=C(C)CCN2CCCc3nc(C)c(C)cc32)[C@H](OC(C)=O)[C@@H](OC(C)=O)[C@@H]1OC(C)=O`, the composite z-score in assay [1] is 0.449; in assay [3], -0.0587; in [4], -0.0695; in [5], 0.155; in assay [6], 0.678; in assay [7], 0.16. The values for the composite z-score in [8], in assay [9] and in assay [10] were 1.13, -0.144 and 1.03, respectively. Further, the composite Z-score in [2] is 0.403 (inactive).

Take `O=C1[C@H]2[C@H]3[C@H](O)[C@H](O)CC(=NOC[C@@H](O)COCc4ccco4)[C@H]3CC[C@H]2C(=O)N1Cc1ccccc1`: the composite z-score in assay [1] was -0.13; in assay [3], -0.119; in [4], -0.192; in assay [5], -0.154; in [6] it was -0.867; in [7] it was -0.343. For the same compound, the composite z-score in assay [8] is -0.333; in assay [9] it was 0.836; in assay [10] it was -0.242. Further, the composite Z-score in assay [2] is 0.48 (inactive).

As to `CCOC(=O)CCN1C(=O)[C@H]2[C@H]3[C@H](O)[C@H](O)CC(=NNC(=O)OCc4ccccc4)[C@@H]3CC[C@H]2C1=O`, the composite z-score was 0.576 in assay [1]; -0.0864 in assay [3]; -0.117 in assay [4]; 0.21 in assay [5]; -0.0034 in assay [6]; 0.32 in assay [7]. The composite z-score in [8] was determined as 1.19; in assay [9], 0.393; in assay [10], 1. For the same compound, in assay [2], the composite Z-score was 0.406 (inactive).

Turning to `C[C@@H](ON=C1[C@H]2CCn3c(=O)n(-c4ccccc4)c(=O)n3[C@H]2[C@H](O)[C@@H]2O[C@H]12)c1cn([C@@H]2COC[C@H]2O)nn1`, the composite z-score in [1] is -0.244; in assay [3], 0.0159; in assay [4] it was -0.0938; in assay [5] it was 0.134; in assay [6], -0.282; in assay [7], 0.211. Besides, the composite z-score in assay [8] was 0.509; in assay [9], 0.534; in assay [10], 0.459. The composite Z-score in assay [2] is -0.419 (inactive).

Turning to `C[C@H]1COC(=O)[C@@H]2CCCN2C(=O)[C@@H](C)COC(=O)[C@H](Cc2ccccc2)NC1=O`, the composite z-score is -0.0588 in [1]; -0.0647 in assay [3]; -0.126 in [4]; 0.294 in assay [5]; 0.403 in [6]; 0.137 in [7]. Besides, the composite z-score in assay [8] amounted to 0.957; in [9], 0.211; in assay [10], 0.476. In addition, in assay [2], the composite Z-score was -0.21 (inactive).

For the compound `CO[C@@H]1COC(=O)[C@@H](C)COC(=O)[C@@H](C)NC(=O)CC=C[C@@H]1C`, the composite z-score in assay [1] is -0.647; in assay [3] it was -0.16; in [4], -0.208; in assay [5], -0.425; in assay [6], -0.566; in assay [7] it was 0.262. The composite z-score was 0.0411 in [8], 1.6 in assay [9] and -0.988 in assay [10]. For the same compound, in assay [2], the composite Z-score was -0.377 (inactive).

For `CC(=O)Nc1ccc([C@@H]2N[C@H](C(=O)O)CC[C@H]2C)cc1`, the composite z-score in assay [1] was 0.0499; in assay [3] it was -0.132; in assay [4], -0.203; in [5], -0.172; in assay [6] it was -0.0725; in [7] it was 0.0356. Besides, the composite z-score in assay [8] is 0.22; in assay [9] it was 0.65; in assay [10], 0.36. The composite Z-score in assay [2] is 0.237 (inactive).

`C[C@H](ON=C1[C@H]2CCn3c(=O)n(-c4ccccc4)c(=O)n3[C@H]2[C@H](O)[C@@H]2O[C@H]12)c1cn([C@H](CO)Cc2ccccc2)nn1`: the composite z-score is 0.426 in assay [1]; -0.0788 in assay [3]; -0.0888 in assay [4]; 0.407 in assay [5]; 0.183 in [6]; 0.29 in assay [7]. In addition, the composite z-score in assay [8] was 0.168; in assay [9], 0.388; in assay [10], 1.06. The composite Z-score in assay [2] is -0.285 (inactive).

`CCN1C(=O)[C@H]2[C@H]3[C@H](O)[C@H](O)CC(=O)[C@@H]3CC[C@H]2C1=O`: the composite z-score in assay [1] is 0.4; in [3], -0.0377; in assay [4] it was -0.179; in assay [5], 0.0044; in assay [6], 0.304; in assay [7], 0.335. The composite z-score in [8] was 0.826; in assay [9] it was 0.503; in [10], 0.735. The composite Z-score in [2] is -0.141 (inactive).

For the compound `O=C1C[C@@H](O)[C@@H](O)[C@@H]2[C@@H]3C(=O)N(Cc4ccccc4)C(=O)[C@@H]3CC[C@@H]12`, the composite z-score in assay [1] is 0.256; in assay [3] it was -0.0328; in assay [4] it was -0.12; in [5] it was 0.0093; in assay [6], -0.281; in assay [7], 0.213. The composite z-score in assay [8] was found to be 0.63; in assay [9] it was 0.791; in [10], 0.633. Besides, in [2], the composite Z-score is 0.277 (inactive).

For `CCCCC#C[C@@H]1C=C[C@H](OC(C)=O)[C@@H](COC(C)=O)O1`, the composite z-score in [1] is 0.678; in assay [3], 0.0758; in assay [4], -0.0698; in assay [5] it was -0.0641; in [6], 0.015; in assay [7] it was -0.406. The figures for the composite z-score in assay [8], in [9] and in assay [10] were 0.581, 0.282 and 0.475, respectively. The composite Z-score in assay [2] is 0.299 (inactive).

On to `CCOC(=O)[C@H](Cc1ccccc1)NC(=O)CCC1CC(OC(=O)NCc2ccc3c(c2)OCO3)CC2(CCCC(COC(=O)NCCC(C)C)O2)O1` (stereo not given in full), for which the composite z-score in assay [1] is 0.112; in assay [3], 0.0252; in [4], -0.0707; in assay [5], 0.493; in assay [6] it was 0.394; in assay [7], -0.133. For the same compound, the composite z-score stood at 0.907 in assay [8], 0.309 in assay [9] and 1.11 in [10]. Also, in assay [2], the composite Z-score was 0.416 (inactive).

Turning to `COC(=O)CC=C[C@@H](C)[C@@H](C=NO[C@@H](C)c1cc(-c2c(C)cc(C)cc2C)no1)NS(=O)(=O)c1ccc(C)cc1`, the composite z-score in assay [1] was -0.356; in assay [3] it was -0.197; in [4], -0.115; in assay [5], -0.6; in assay [6], -0.238; in assay [7], -0.565. Moreover, the values for the composite z-score in [8], in assay [9] and in [10] were -0.723, -0.674 and -0.985, respectively. Moreover, in [2], the composite Z-score was -0.136 (inactive).
